# Unmarked numbers belong to inactive results. Active and inactive are the calls of the source. Rule as the data show it: active = inhibition above about 30%; inactive = the rest.
# Assay: growth suppression of yeast trafficking mutant, preliminary HTS, modulators of trafficking downstream of Golgi apparatus project, 1536-format plate, OD 615 nm (AID 637)
# Settings: yeast transport mutant growth, absorbance 615 nm, 18 h; active compounds read high
row,SMILES,inhibition
1,CCOc1ccc(OCc2ccc(C(=O)Nc3cccc(C)n3)o2)cc1,-1.61%
2,CCOC(=O)N1CCC(NC(=O)CSCc2nc(-c3cccc(OC)c3)oc2C)CC1,3.06%
3,Cn1c(=O)cc(OCC(=O)N2CCN(c3cccc(C(F)(F)F)c3)CC2)c2ccccc21,5.57%
4,CCCCOc1ccc(CSc2n[nH]c(C)n2)cc1,-0.49%
5,CS(=O)(=O)N(CC(=O)NCc1ccccn1)c1ccc2c(c1)OCCO2,4.35%
6,CCOC(=O)CSc1nnc([C@H](C)NC(=O)OC(C)(C)C)o1,-10.2%
7,CCSc1nnc2c(n1)OC=Nc1ccc(Br)cc1-2,-4.67%
8,COc1ccccc1Nc1nc2ccccc2[nH]1,-7.94%
9,Cc1oc(-c2ccccc2Cl)nc1CSCC(=O)N1CCCC1,6.61%
10,CNC(=O)Nc1cccc(C(F)(F)F)c1,0%
11,CCOC(=O)N1CCN(c2c(NCCN(C)Cc3ccccc3)c(=O)c2=O)CC1,-2.3%
12,CCOc1ncccc1C(=O)OCC(=O)N1CC(=O)Nc2ccccc21,-4.92%
13,Cn1c(=O)c2c(-c3ccccc3)n(CCCN3CCOCC3)cc2n(C)c1=O,-4.29%
14,COc1cccc(NC(=O)N2CCN(c3cccc(C)c3C)CC2)c1,-3%
15,CCCCC(=O)NCCNc1nc2c(c(=O)n(C)c(=O)n2C)n1Cc1ccccc1,2.06%
16,COc1ccc(S(=O)(=O)Nc2ccc(S(=O)(=O)N3CCCCC3)cc2)cc1OC,-2%
17,COc1ccc(CN2CC(C(=O)NCc3ccccn3)CC2=O)cc1 (stereo not given),-4.03%
18,CC(C)(C)NC(=O)Cn1nnc(-c2cccs2)n1,0%
19,COCCn1nnnc1CN(Cc1cccnc1)Cc1cc2cc(OC)ccc2[nH]c1=O,4.26%
20,CC(C)=CC/C=C1\CCC(C(=O)O)C(C(=O)O)C1 (stereo not given),-0.48%

row,SMILES,inhibition
1,CCOC(=O)C1=C(C)NC(SC(C)=O)=NC1c1ccc(OC(C)=O)c(OC)c1 (stereo not given),-6.36%
2,O=C(Nc1cccc(F)c1)c1cccc(S(=O)(=O)N2CCOCC2)c1,-5.71%
3,CCCn1c(SCC(=O)N2CCCc3ccccc32)nnc1-c1ccccn1,5.16%
4,Cc1ccccc1N(C)S(=O)(=O)c1ccc2[nH]cc(C(=O)NCC3CCCO3)c(=O)c2c1 (stereo not given),0.17%
5,Cc1cccc(C(OC(=O)c2ccco2)C(=O)NCc2ccccc2)n1 (stereo not given),-1.64%
6,Nn1c(SCC(=O)Nc2ccc(F)cc2)nnc1-c1cccnc1,-3.67%
7,CCOC(=O)c1c(NC(=O)c2nn(CC)cc2Br)c(C#N)cn1-c1ccccc1,-6.17%
8,CCCCOC(=O)CN1C(=O)c2ccc(C(=O)OCCCC)cc2C1=O,0.82%
9,O=C(COc1ccc(Cl)cc1)Nc1nc(-c2cccs2)cs1,0.18%
10,O=C(CSc1ncn[nH]1)c1ccco1,0.33%
11,CC(=O)Nc1c(O)nc(SCC(=O)Nc2nnc(CC(C)C)s2)[nH]c1=O,22.4%
12,COC(=O)C(C)NC(=O)C12CC3CC(CC(C3)C1)C2 (stereo not given),-5.33%
13,CCOc1cc(C2C(C#N)=C(N)OC(C)=C2C(C)=O)cc(Br)c1O (stereo not given),-6.83%
14,COC(=O)c1cc(Br)c(=O)n(Cc2cccnc2)c1,0.18%
15,COc1cc(NS(=O)(=O)c2ccc(Br)s2)cc(OC)c1,-7.7%
16,Cc1ccccc1N(CC(=O)NCC1CCCO1)C(=O)C1(C)CC(=O)N=C2C=CC=CN21 (stereo not given),-10.5%
17,CSc1ccc(S(=O)(=O)Nc2cccc(F)c2)cc1,-5.33%
18,CCC(C)(C)n1nnnc1C(c1ccncc1)N1CCN(c2cccc(OC)c2)CC1 (stereo not given),4.26%
19,CCn1c(=O)c(C(=O)Nc2cccnc2)c(O)c2ccccc21,100% (active)
20,CCOCCCNC(=O)CCNS(=O)(=O)c1ccc(C)cc1,-5.5%
